We go through 14 compounds from PubChem BioAssay (NCI).

This is part of a sample that, as a whole, favours compounds with a hit. Of some 83,000 tested, about 20% had one in any assay.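 Testing used 96-well plates and a 48-hour single-concentration exposure. Example: -40 means 40% of the starting cells died.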 Unmarked numbers belong to inactive results. Active and inactive are the calls of the source. Rule for the calls: active = growth percent below 10; inactive = the rest.

Among the test systems are SK-MEL-2 melanoma; EKVX NSCLC; SN12C renal; UO-31 renal; TK-10 renal; ACHN renal; CAKI-1 renal; A498 renal; CCRF-CEM leukemia; MOLT-4 leukemia.
What all share (assay): NCI-60 one-dose screen, 48 h (100 = growth as untreated, 0 = no growth, -100 = all killed)
Holding throughout (conditions): 10 µM unless noted

Regarding `COc1cnc2c(c1)C(=O)c1c-2n(CCCN2CCCC2)c(=O)c2cc(Cl)ccc12`, the growth is 65.2% in the assay on SK-MEL-2 melanoma; 46.6% in the assay on EKVX NSCLC; 27.5% in the assay with SN12C renal; 15.9% in the assay on UO-31 renal; 39.4% with TK-10 renal; 7.7% (active) with ACHN renal. In addition, the growth in the assay with CAKI-1 renal was 42.4%; with A498 renal, -9.2% (active); with CCRF-CEM leukemia it was -38.1% (active); in the assay on MOLT-4 leukemia, -24.4% (active).

As for `C[C@H](NC(=O)c1snnc1C1CC1)c1c(F)cccc1Cl`, the growth with SK-MEL-2 melanoma is 108%; with EKVX NSCLC it was 115%; in the assay on SN12C renal, 104%; in the assay with UO-31 renal it was 94%; in the assay with TK-10 renal, 129%; in the assay on ACHN renal, 92.1%. The growth is 115% in the assay on CAKI-1 renal, 96.4% in the assay with A498 renal, 110% in the assay with CCRF-CEM leukemia and 101% in the assay on MOLT-4 leukemia.

Turning to `Oc1ccc(-c2nc3ccccc3s2)cc1CN(Cc1ccccn1)Cc1ccccn1`, the growth was 3.08% (active) with SK-MEL-2 melanoma; 5.39% (active) in the assay on EKVX NSCLC; 20.3% in the assay with SN12C renal; -31.8% (active) in the assay with UO-31 renal; 2.77% (active) in the assay with TK-10 renal; 4.42% (active) in the assay on ACHN renal. For the same compound, the growth in the assay on CAKI-1 renal was -15.8% (active); in the assay with A498 renal it was 31.9%; with CCRF-CEM leukemia, 6.5% (active); in the assay on MOLT-4 leukemia it was 2.86% (active).

For `COc1cc(C2CC(c3ccc(C)cc3)=NN2C=O)ccc1Oc1ccnc2cc(Cl)ccc12` (stereo not given), the growth in the assay on SK-MEL-2 melanoma is 6.3% (active); in the assay on EKVX NSCLC, 79.2%; in the assay on SN12C renal, 75.7%; with UO-31 renal, 95.3%; in the assay with TK-10 renal, 54.5%; with ACHN renal it was 48.3%. Further, the growth in the assay with CAKI-1 renal is 69.7%; in the assay with A498 renal, 53.3%; in the assay with CCRF-CEM leukemia it was 82.8%; in the assay with MOLT-4 leukemia it was 80.3%.

Take `NC(N)=N/N=C/c1cccc(Cl)c1Cl`: the growth is 106% with SK-MEL-2 melanoma; 69.2% in the assay with EKVX NSCLC; 90.1% in the assay on SN12C renal; 66.3% with UO-31 renal; 88% with TK-10 renal; 84.2% with ACHN renal. Moreover, the growth in the assay on CAKI-1 renal was 59.1%; with A498 renal it was 61.6%; in the assay on CCRF-CEM leukemia, 52.7%; in the assay with MOLT-4 leukemia, 47.6%.

As for `O=C(Nc1ccc(-n2ccc3c(NC(=O)c4ccccc4)nccc32)cc1)c1ccc(N2CCOCC2)c(C(F)(F)F)c1`, the growth is 21% in the assay on SK-MEL-2 melanoma; 65.6% in the assay on EKVX NSCLC; 41.8% in the assay on SN12C renal; 0.765% (active) in the assay on UO-31 renal; 27.6% in the assay with TK-10 renal; 32.5% with ACHN renal. Also, the growth in the assay on CAKI-1 renal was 25.6%; with A498 renal, 68.9%; in the assay on CCRF-CEM leukemia, 26.9%; in the assay with MOLT-4 leukemia, 30.5%.

As to `COc1cnc2c(c1)C(=O)c1c-2n(CCCN2CCN(C)CC2)c(=O)c2cc(Cl)ccc12`, the growth with SK-MEL-2 melanoma is 32.3%; in the assay with EKVX NSCLC, 51.5%; with SN12C renal, 43%; in the assay on UO-31 renal, 40.1%; with TK-10 renal, 48.5%; with ACHN renal, 18.4%. Moreover, the growth with CAKI-1 renal is 45.3%; with A498 renal, -4.26% (active); with CCRF-CEM leukemia it was -14.6% (active); with MOLT-4 leukemia, -36.6% (active).

Regarding `COc1ccc2c(c1)C1=NN(C(=O)CO)[C@H](c3ccc(OC(F)(F)F)cc3)[C@@H]1CC2`, the growth in the assay with SK-MEL-2 melanoma is 89.5%; in the assay on EKVX NSCLC, 94.3%; with SN12C renal, 99.6%; in the assay with UO-31 renal, 53.5%; with TK-10 renal it was 162%; with ACHN renal it was 87.9%. For the same compound, the growth is 116% with CAKI-1 renal, 94.4% in the assay with A498 renal, 129% with CCRF-CEM leukemia and 86.9% with MOLT-4 leukemia.

Turning to `Cc1c(C(N)=O)sc2ncn(CC(=O)NN=C3CCCCC3)c(=O)c12`, the growth in the assay on SK-MEL-2 melanoma is 5.33% (active); in the assay with EKVX NSCLC, 96.6%; in the assay with SN12C renal, 96.3%; in the assay with UO-31 renal it was 124%; in the assay on TK-10 renal it was 106%; with ACHN renal it was 109%. The growth in the assay with CAKI-1 renal is 132%; in the assay with A498 renal, 111%; in the assay with CCRF-CEM leukemia it was 113%; in the assay with MOLT-4 leukemia, 109%.

For `CCN(CC)c1cc(C)c(Cc2c(OC)ccc3ccccc23)cc1C`, the growth in the assay on SK-MEL-2 melanoma is 94.4%; in the assay with EKVX NSCLC, 93.4%; in the assay with SN12C renal, 91.2%; with UO-31 renal, 73.1%; in the assay on TK-10 renal, 95.6%; in the assay with ACHN renal, 99.4%. Further, the growth in the assay on CAKI-1 renal is 93.1%; with A498 renal, 96.6%; in the assay on CCRF-CEM leukemia, 102%; in the assay with MOLT-4 leukemia, 79.7%.

Consider `CCN(CC)c1ccc2c(cc1=O)[C@@H](NC(C)=O)CCc1cc(OC)c(OC)c(OC)c1-2`, for which the growth with SK-MEL-2 melanoma is 4.73% (active); in the assay on EKVX NSCLC, 44.6%; in the assay with SN12C renal it was 32.9%; in the assay on UO-31 renal it was 58.3%; in the assay on TK-10 renal it was 30.8%; in the assay with ACHN renal, 30.3%. In addition, the growth is 64.3% with CAKI-1 renal, -15.9% (active) in the assay on A498 renal, 9.47% (active) in the assay on CCRF-CEM leukemia and 2.09% (active) in the assay on MOLT-4 leukemia.

As for `CC(SC(C)C(=O)N/N=C/c1cccc(Cl)c1)C(=O)N/N=C\c1cccc(Cl)c1` (stereo not given), the growth is 95.8% in the assay with SK-MEL-2 melanoma; 94.9% in the assay on EKVX NSCLC; 63.9% in the assay with SN12C renal; 90.2% in the assay on UO-31 renal; 105% with TK-10 renal; 44% in the assay on ACHN renal. The growth with CAKI-1 renal is 91.6%; in the assay with A498 renal, 102%; with CCRF-CEM leukemia it was 48.6%; with MOLT-4 leukemia, 68.3%.

Turning to `CCOC(=O)C1OC2(CCCC2)OC1C(=O)OCC` (stereo not given), the growth in the assay on SK-MEL-2 melanoma is 94.9%; with EKVX NSCLC, 108%; with SN12C renal it was 101%; with UO-31 renal, 83%; in the assay on TK-10 renal it was 102%; with ACHN renal, 109%. Further, the growth in the assay on CAKI-1 renal was 102%; with A498 renal, 107%; with CCRF-CEM leukemia, 86.3%; in the assay on MOLT-4 leukemia it was 92.2%.

As for `COc1cc(NCCC2CCCCN2)c2ncccc2c1OC` (stereo not given), the growth with SK-MEL-2 melanoma was 50.5%; in the assay on EKVX NSCLC, 114%; in the assay with SN12C renal, 81.6%; in the assay with UO-31 renal, 65.3%; in the assay with TK-10 renal, 104%; in the assay with ACHN renal it was 82.9%. Besides, the growth was 100% in the assay on CAKI-1 renal, 113% in the assay on A498 renal, 47.2% in the assay with CCRF-CEM leukemia and 43% in the assay with MOLT-4 leukemia.
